Rab9 prom act: activators of Rab9 promoter; Huh7 Rab9 promoter-luciferase reporter, luminescence, 24 h; AID 485297; Potency, µM (top dose mostly 9.22 µM), for the others: at the top dose activation, negative = inhibition, usual class: activators; 320,000 compounds, 2.8% hits; also: % of control where 0% means no effect; nearly all actives have a fitted effect of over 60% in size
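Cell-based reporter: Huh7 stable for Rab9 promoter-driven luciferase, plated in reduced-serum medium with 10% FBS at 1500 cells/well, compound-treated 24 h at 37 °C, luminescence read after 10 min reagent.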
SMN2 splice up: SMN2 splice variant enhancement. HEK293 SMN2-luciferase splicing reporter, luminescence, 30-36 h. Potency, µM (series often up to 46.1 µM), for inactives: top-dose activity change, positive = activation, actives largely listed as activators. 210,000 compounds, 2.8% hits. AID 1458; also: % of control where 0% means no effect; nearly all actives have a fitted effect of over 55% in size
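HEK293 cells carry an SMN2 […]–luciferase reporter in which exon 7 inclusion puts luciferase in frame. Cells were plated 10-12 h before compound addition, then incubated 30-36 h at 37C. ONE-Glo luminescence was read; sodium butyrate at 4.5 mM final served as control.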
ELG1 repair inh: blocks ELG1-dependent DNA repair in HEK293T cells | HEK293T ELG1-luciferase reporter, luminescence, 16 h; DNA damage induced by 5-fluorouridine | Potency, µM (doses to about 46.1 µM), without a hit: at the highest dose activity change, negative = inhibition, usual class: inhibitors | 330,000 compounds, 2.3% hits; also: % is scaled to controls: 0 for no effect and ±100 for the full control effect; nearly all actives have a fitted effect of over 55% in size
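Quantitative HTS, concentration-response format. 2,000 cells/well co-treated with 5-fluorouridine and compound, 16 hr in 5% CO2 at 37 °C; ONE-Glo luminescence read after 30 min.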
ELG1 genotoxic: genotoxicity induction in ELG1-luciferase HEK293T cells; 330,000 compounds, 1.3% hits; HEK293T ELG1-luciferase reporter, luminescence, 16 h; Potency, µM (highest dose often 46 µM), for inactives: at the highest dose activity change, positive = activation, usual class: activators; also: % of control where 0% means no effect; nearly all actives have a fitted effect of over 60% in size
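Genotoxic stress is detected as increased luminescence from luciferase-tagged ELG1 in HEK293T cells, measured with ONE-Glo after a 16 hr treatment at 37 °C.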
NPC1 prom act: activators of NPC1 promoter | Huh7 NPC1 promoter luciferase reporter, 24 h | 320,000 compounds, 2.4% hits | Potency, µM (highest dose often 9.22 µM), without a hit: top-dose activation, actives largely listed as activators; also: % of control where 0% means no effect; nearly all actives have a fitted effect of over 60% in size
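Stable NPC1-promoter luciferase Huh7 line; cpd (DMSO) 24 h, 37 °C, 5% CO2; Amplite luciferase reagent 10 min RT; luminescence readout. qHTS format.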
FLuc modulator: firefly luciferase modulation, counter-screen for miR-21 project. P08659. purified FLuc, Km substrates, luminescence inhibition. Potency, µM (doses to about 57.5 µM), for the others: at the top dose activity change, negative = inhibition, most hits filed as inhibitors. 360,000 compounds, 6.9% hits. AID 588342;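 also: plate controls were vehicle for no effect and reference inhibitor for full effect; nearly all actives have a fitted effect of over 55% in size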
Target sequence (P08659 whole entry, looked up): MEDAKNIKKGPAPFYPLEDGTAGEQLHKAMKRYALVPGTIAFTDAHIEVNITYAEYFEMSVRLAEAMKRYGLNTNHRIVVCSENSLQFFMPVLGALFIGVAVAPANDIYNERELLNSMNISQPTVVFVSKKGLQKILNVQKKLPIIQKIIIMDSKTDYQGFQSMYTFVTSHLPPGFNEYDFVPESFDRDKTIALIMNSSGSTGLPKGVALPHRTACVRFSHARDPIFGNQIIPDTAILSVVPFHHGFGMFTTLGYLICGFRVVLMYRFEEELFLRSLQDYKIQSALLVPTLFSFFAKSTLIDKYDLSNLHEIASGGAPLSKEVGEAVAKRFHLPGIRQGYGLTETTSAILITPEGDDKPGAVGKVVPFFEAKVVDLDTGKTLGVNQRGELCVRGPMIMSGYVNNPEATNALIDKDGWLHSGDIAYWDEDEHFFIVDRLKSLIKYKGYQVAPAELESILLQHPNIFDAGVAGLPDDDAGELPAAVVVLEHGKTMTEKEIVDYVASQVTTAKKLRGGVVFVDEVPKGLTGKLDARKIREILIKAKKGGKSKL
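Purified P. pyralis luciferase (10nM final) with 10uM D-luciferin and 10uM ATP (Km levels) in 50mM Tris acetate pH 7.5, 10mM Mg acetate, 0.01% Tween-20, 0.05% BSA; qHTS 6-point titration, ~60 µM downward; luminescence read.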
Numbers without * were called inactive; [ ] = remark or other dose. Hits are enriched below; roughly 9.2% of the tested compounds scored in any of these assays. Calls follow the shape of the dose curve; as a rule, active = well fitted curve in the direction sought with a large enough effect; inconclusive = small, poorly fitted or top-dose-only effect, or another doubt; inactive = no such curve, though single readings can be large; an effect the other way counts as inactive or inconclusive. Potency is read from the fitted curve at half-maximal effect.

How did Cc1nc2c(oc3ccccc32)c(=O)o1 do in these assays?
Rab9 prom act: 2%; SMN2 splice up: 17%; ELG1 repair inh: inconclusive; ELG1 genotoxic: inconclusive; NPC1 prom act: -2%; FLuc modulator: 21µM*

How did CC(=O)c1cccc(S(=O)(=O)Nc2c(C)nn(C)c2C)c1 do in these assays?
Rab9 prom act: 14%; ELG1 repair inh: -3%; ELG1 genotoxic: -1%; NPC1 prom act: 2%

How did O=C(CCOc1ccccc1)Nc1nnc(-c2ccc3c(c2)OCCO3)o1 do in these assays?
Rab9 prom act: 10%; SMN2 splice up: -24%; ELG1 repair inh: -12%; ELG1 genotoxic: -6%; NPC1 prom act: 6%; FLuc modulator: 11µM*

What do the screens show for `CCN(CC(=O)Nc1c(F)cccc1F)C(=O)/C=C/c1ccc(C)cc1`?
Rab9 prom act: inconclusive; ELG1 repair inh: inconclusive; ELG1 genotoxic: inconclusive; NPC1 prom act: inconclusive; FLuc modulator: 19µM*

Results for O=C(c1cn(-c2ccccc2)nc1-c1ccc(Cl)s1)N1CCOCC1 ?
Rab9 prom act: -8%; SMN2 splice up: 13%; ELG1 repair inh: -4%; ELG1 genotoxic: 2%; NPC1 prom act: -2%; FLuc modulator: 17µM*

How did CCCCn1c(/N=C/c2c[nH]c3ccccc23)nc2ccccc21 do in these assays?
Rab9 prom act: -1%; SMN2 splice up: -25%; ELG1 repair inh: -15%; ELG1 genotoxic: -1%; NPC1 prom act: 2%; FLuc modulator: 9.5µM*

How did Cc1cccc(N(Cc2ccccc2)C(=O)CN2C(=O)NC3(CCCCC3C)C2=O)c1 (stereo not given) do in these assays?
Rab9 prom act: -5%; ELG1 repair inh: 13%; ELG1 genotoxic: -2%; NPC1 prom act: -1%; FLuc modulator: 4%

What do the screens show for `Cc1ccccc1-c1cc(C(=O)NCc2cccc(Br)c2)n(CC2CC(c3cccnc3)=NO2)n1` (stereo not given)?
ELG1 repair inh: inconclusive; ELG1 genotoxic: -7%

Results for COc1ccc(-c2cc(CC3(C(=O)O)CCN(C(=O)OC(C)(C)C)CC3)on2)c(OC)c1 ?
Rab9 prom act: 1%; ELG1 repair inh: 21%; ELG1 genotoxic: 3%; NPC1 prom act: -2%; FLuc modulator: -18%

How did CCOC(=O)CNC(=O)CSc1cc(C)nc2ccc(OC)cc12 do in these assays?
Rab9 prom act: 3.2µM*; ELG1 repair inh: inconclusive; ELG1 genotoxic: inconclusive; NPC1 prom act: 4µM*; FLuc modulator: 6.7µM*

How did Cn1/c(=N/N=C/c2ccc(Cl)c([N+](=O)[O-])c2)sc2ccccc21 do in these assays?
Rab9 prom act: 13%; SMN2 splice up: 14%; ELG1 repair inh: inconclusive; ELG1 genotoxic: 0%; NPC1 prom act: inconclusive; FLuc modulator: inconclusive

How did Cc1ccc(SCc2nc(-c3ccccc3)no2)cc1 do in these assays?
Rab9 prom act: 21%; SMN2 splice up: 21%; ELG1 repair inh: 19%; ELG1 genotoxic: 6%; NPC1 prom act: 2%; FLuc modulator: 0%[2.3 µM]

How did CCOc1ccc(S(=O)(=O)NCCC(=O)NCC2(N3CCCCC3)CCCCC2)cc1 do in these assays?
Rab9 prom act: 3%; ELG1 repair inh: 1%; ELG1 genotoxic: 0%; NPC1 prom act: -3%; FLuc modulator: 0%

How did CCSc1nnc(NC(=O)CSc2nc3c(cc2C#N)CCCC3)s1 do in these assays?
Rab9 prom act: 3.2µM*; SMN2 splice up: 7.9µM*; ELG1 repair inh: inconclusive; ELG1 genotoxic: 13%; NPC1 prom act: 1.8µM*; FLuc modulator: 12µM*

What do the screens show for `C/C(CC(=O)Nc1cc(C)ccn1)=N\NC(=O)COc1cccc(C)c1`?
Rab9 prom act: -5%; SMN2 splice up: 2%; ELG1 repair inh: inconclusive; ELG1 genotoxic: 10%; NPC1 prom act: -6%; FLuc modulator: 13µM*

What do the screens show for `Cc1nnc(SCc2nnc(-c3ccccc3Br)o2)s1`?
Rab9 prom act: -1%; SMN2 splice up: 7%; ELG1 repair inh: inconclusive; ELG1 genotoxic: -18%; NPC1 prom act: -1%; FLuc modulator: -5%

Results for O=C(O)c1cccc(Nc2c3ccccc3nc3ccccc23)c1 ?
Rab9 prom act: 15%; ELG1 repair inh: -10%; ELG1 genotoxic: 5%; NPC1 prom act: 5%; FLuc modulator: -18%

How did N=c1c(C(=O)NC2CCCC2)cc2c(=O)n3ccccc3nc2n1C1CCCCC1 do in these assays?
Rab9 prom act: 4%; ELG1 repair inh: -4%; ELG1 genotoxic: 1%; NPC1 prom act: -4%; FLuc modulator: 0%

Source: PubChem
